In the library only some 3.7% were active in any assay of this set; here they are far more common.
BoNT-A LC inh2 = blocks Botulinum neurotoxin A light chain protease. multiplex microsphere protease substrate cleavage, flow cytometry. inhibition, % at 10 µM. 360,000 tested, 0.17% active. AID 588499; further: plate controls were buffer without enzyme for full effect and enzyme alone for no effect
Autofluor counter = flagged as autofluorescent in microsphere protease counterscreen; compound autofluorescence counterscreen, microsphere flow cytometry; hits give high values; fluorescence intensity (no concentration beside the values); 360,000 tested, 3.1% active; AID 624483; in the data active means fluorescence intensity above about 16000; inconclusive means no clear call, values can overlap the other calls
MazEF act = increases E. coli MazEF RNase cleavage of RNA; P0AE70; FAM/BHQ RNA-DNA oligo cleavage fluorescence, 5 h; activation, % at 20 µM; 350,000 tested, 0.32% active; AID 504720; in the data active means activation above about 50%
BoNT F protease = BoNT F light chain protease inhibition; Multiplex microsphere protease cleavage assay, flow cytometry; inhibition, % at 10 µM; 360,000 tested, 0.22% active; AID 588497; in the data active means inhibition above about 35%, passing the limit was not always enough; inconclusive means no clear call, values can overlap the other calls; further: plate controls were buffer without enzyme for full effect and enzyme alone for no effect
Anthrax LF prot = blocks Bacillus anthracis lethal factor protease | P15917 | multiplex microsphere protease cleavage assay, LF | inhibition, % at 10 µM | 360,000 tested, 0.12% active; further: plate controls were buffer without enzyme for full effect and enzyme alone for no effect
Target sequence (P15917 whole entry, looked up): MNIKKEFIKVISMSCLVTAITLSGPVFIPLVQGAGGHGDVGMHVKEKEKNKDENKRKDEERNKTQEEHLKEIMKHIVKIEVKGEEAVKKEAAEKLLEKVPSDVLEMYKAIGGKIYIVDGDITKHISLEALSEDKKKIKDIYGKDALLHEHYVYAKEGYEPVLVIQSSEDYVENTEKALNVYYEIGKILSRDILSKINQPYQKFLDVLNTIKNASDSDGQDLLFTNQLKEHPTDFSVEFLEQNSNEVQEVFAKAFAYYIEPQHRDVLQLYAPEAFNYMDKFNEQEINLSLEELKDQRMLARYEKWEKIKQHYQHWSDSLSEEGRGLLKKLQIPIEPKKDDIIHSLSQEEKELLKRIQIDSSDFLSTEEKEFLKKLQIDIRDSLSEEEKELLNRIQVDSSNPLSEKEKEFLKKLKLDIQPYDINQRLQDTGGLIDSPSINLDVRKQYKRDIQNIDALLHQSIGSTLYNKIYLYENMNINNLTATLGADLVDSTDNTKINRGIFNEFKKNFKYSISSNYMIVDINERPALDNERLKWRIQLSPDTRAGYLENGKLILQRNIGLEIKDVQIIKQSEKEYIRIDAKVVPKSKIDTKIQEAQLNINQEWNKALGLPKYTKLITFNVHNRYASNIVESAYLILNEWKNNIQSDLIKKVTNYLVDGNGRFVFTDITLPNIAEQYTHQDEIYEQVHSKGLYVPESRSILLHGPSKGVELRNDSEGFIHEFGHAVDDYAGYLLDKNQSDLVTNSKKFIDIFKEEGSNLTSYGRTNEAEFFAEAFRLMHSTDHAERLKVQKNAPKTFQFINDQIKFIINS
The depositor's hits bear a star. Unless noted, no stated cut-off is given here; in the data, active means inhibition above about 30%; inconclusive means no clear call, values can overlap the other calls; inactive means below that.

What do the screens show for `COc1ccccc1CC(=O)Nc1ccccc1C(=O)O`?
BoNT-A LC inh2: 0; Autofluor counter: 10896; MazEF act: -1; BoNT F protease: 7; Anthrax LF prot: 1

How did CC[n+]1c(/C=C2\Sc3ccccc3N2C)ccc2cccc(C)c21 do in these assays?
BoNT-A LC inh2: 62*; Autofluor counter: 4252; MazEF act: 106*; BoNT F protease: -60; Anthrax LF prot: -31

How did FC(F)(F)c1cccc(N2CCN(Cc3ccoc3)CC2)c1 do in these assays?
BoNT-A LC inh2: 0; Autofluor counter: 10628; MazEF act: -1; BoNT F protease: 2; Anthrax LF prot: -5

Results for Cc1cccc2nc(Cn3c(=O)n(CCC(=O)NCc4ccco4)c(=O)c4ccccc43)cc(=O)n12 ?
BoNT-A LC inh2: 1; Autofluor counter: 3373; MazEF act: 6; BoNT F protease: -5; Anthrax LF prot: 0

How did CCN(CC)C(=O)CSc1nc2c(sc(=S)n2-c2ccccc2)c(=O)n1Cc1ccco1 do in these assays?
BoNT-A LC inh2: 2; Autofluor counter: 21125*; MazEF act: 5; BoNT F protease: 6; Anthrax LF prot: -3

How did Cc1nn(-c2ccc(F)cc2)c2sc(C(=O)OCC(=O)N3CCC(C)CC3)cc12 do in these assays?
BoNT-A LC inh2: inconclusive; Autofluor counter: 19994*; MazEF act: 2; BoNT F protease: 10; Anthrax LF prot: -10

How did CCN(CC)C(=O)C1CCN(c2ncnc3c2cnn3-c2ccc(C)cc2C)CC1 do in these assays?
BoNT-A LC inh2: 0; Autofluor counter: 3693; MazEF act: -6; BoNT F protease: 7; Anthrax LF prot: 0

What do the screens show for `CCOC(=O)N1CCN(C(=O)c2ccc3c(=O)n(Cc4ccccc4OC)c(=S)[nH]c3c2)CC1`?
BoNT-A LC inh2: 0; Autofluor counter: 16581*; MazEF act: 4; BoNT F protease: 0; Anthrax LF prot: -3

Results for CN(C(=O)COC(=O)C1CSC2(C)CCC(=O)N12)c1ccccc1 (centres undefined) ?
BoNT-A LC inh2: 3; Autofluor counter: 4433; MazEF act: 1; BoNT F protease: 13; Anthrax LF prot: 5

What do the screens show for `CN(C)c1ccc(CN(C(=O)COc2ccc(F)cc2)C2CCS(=O)(=O)C2)cc1` (centres undefined)?
BoNT-A LC inh2: -3; Autofluor counter: 20985*; MazEF act: 3; BoNT F protease: -1; Anthrax LF prot: -4

Results for COCC(=O)Nc1ccc(S(=O)(=O)NCCc2ccccc2)cc1 ?
BoNT-A LC inh2: 0; Autofluor counter: 16357*; MazEF act: 7; BoNT F protease: -2; Anthrax LF prot: -1

How did Cn1c(N)c(C(=O)COC(=O)Cc2ccc(F)cc2)c(=O)n(C)c1=O do in these assays?
BoNT-A LC inh2: -3; Autofluor counter: 6232; MazEF act: 2; BoNT F protease: -6; Anthrax LF prot: -3

How did CCn1c(COc2ccc(=O)n(-c3ccccc3)n2)nnc1SCc1ccccc1 do in these assays?
BoNT-A LC inh2: -2; Autofluor counter: 21225*; MazEF act: -1; BoNT F protease: -5; Anthrax LF prot: -1

What do the screens show for `CCc1c(C(=O)NNC(=S)NCC2CCCO2)csc1C` (centres undefined)?
BoNT-A LC inh2: 0; Autofluor counter: 2470; MazEF act: 2; BoNT F protease: -2; Anthrax LF prot: 2

How did COc1ccc(NS(=O)(=O)c2ccc(C)c(NC(=O)CN3C(=O)NC4(CCCC4)C3=O)c2)cc1 do in these assays?
BoNT-A LC inh2: 0; Autofluor counter: 4183; MazEF act: 5; BoNT F protease: -9; Anthrax LF prot: 3

What do the screens show for `COc1ccc(/C=N/n2c(C)nc3sc(C)c(C)c3c2=O)cc1`?
BoNT-A LC inh2: 8; Autofluor counter: 3518; MazEF act: -22; BoNT F protease: 38*; Anthrax LF prot: inconclusive

Results for CC(C)(C)Nc1c(C2CCNCC2)nc2c(OCc3ccccc3)cccn12 ?
BoNT-A LC inh2: 0; Autofluor counter: 6045; BoNT F protease: -8; Anthrax LF prot: -5

What do the screens show for `CC(C)NC(=O)C1(N2C(=O)c3ccccc3C2=O)CCCC1`?
BoNT-A LC inh2: 0; Autofluor counter: 3939; MazEF act: -15; BoNT F protease: 0; Anthrax LF prot: -4

What do the screens show for `CCOC(=O)CC(=O)Nc1ccc(C(=O)OCC)cc1`?
BoNT-A LC inh2: 0; Autofluor counter: 4186; MazEF act: -7; BoNT F protease: inconclusive; Anthrax LF prot: -4

How did COc1ccccc1C(=O)NC(CCSC)C(=O)NCC(c1ccco1)N(C)C (centres undefined) do in these assays?
BoNT-A LC inh2: -1; Autofluor counter: 21152*; MazEF act: 2; BoNT F protease: -3; Anthrax LF prot: -1

How did COc1ccc(C(=O)/C=C/Nc2cccc(O)c2)cc1 do in these assays?
BoNT-A LC inh2: inconclusive; Autofluor counter: 20620*; MazEF act: 5; BoNT F protease: 1; Anthrax LF prot: -12

What do the screens show for `CN(C)CCO/N=C(\c1ccc(Br)cc1)c1cccnc1`?
BoNT-A LC inh2: -82; Autofluor counter: 21777*; MazEF act: -12; BoNT F protease: inconclusive; Anthrax LF prot: -50

How did CCN(CCc1ccccc1)c1ccc2c(c1)C1CC2CCN1Cc1ccccc1 (centres undefined) do in these assays?
BoNT-A LC inh2: -1; Autofluor counter: 3910; MazEF act: 2; BoNT F protease: -7; Anthrax LF prot: -3

Results for N=c1oc2ccccc2cc1-c1nc(-c2ccccc2)cs1 ?
BoNT-A LC inh2: 3; Autofluor counter: 8972; MazEF act: -28; BoNT F protease: 0; Anthrax LF prot: 1

How did CN1CCN(c2ccc([N+](=O)[O-])c(N/N=C3\CN4CCC3CC4)c2)CC1 do in these assays?
BoNT-A LC inh2: -1; Autofluor counter: 20912*; MazEF act: -3; BoNT F protease: -4; Anthrax LF prot: -2

What do the screens show for `CC1CCCCN1C(=O)c1cc(-c2ccc(Cl)c(Cl)c2)on1` (centres undefined)?
BoNT-A LC inh2: inconclusive; Autofluor counter: 22609*; MazEF act: -7; BoNT F protease: -2; Anthrax LF prot: -4

Results for Cc1ccc(NC(=O)CCn2cnc3cc(C)c(C)cc32)cc1 ?
BoNT-A LC inh2: 0; Autofluor counter: 10548; MazEF act: 3; BoNT F protease: 2; Anthrax LF prot: -5

What do the screens show for `Cc1ccc2nc(SCC(=O)c3ccc4c(c3)OCO4)[nH]c2c1`?
BoNT-A LC inh2: 0; Autofluor counter: 5248; MazEF act: 3; BoNT F protease: 3; Anthrax LF prot: -9

Results for CCOc1ccccc1C1C(C#N)=C(N)SC(N)=C1C#N ?
BoNT-A LC inh2: 24; Autofluor counter: 4715; MazEF act: -28; BoNT F protease: 51*; Anthrax LF prot: 21

What do the screens show for `O=C(COC(=O)/C=C/c1ccc(OC(F)F)cc1)NC1CCCCCC1`?
BoNT-A LC inh2: 0; Autofluor counter: 3758; MazEF act: 2; BoNT F protease: -3; Anthrax LF prot: 2

What do the screens show for `COCCNC(=O)c1cc2c(=O)n3cccc(C)c3nc2n(Cc2ccncc2)c1=N`?
BoNT-A LC inh2: 1; Autofluor counter: 5865; MazEF act: -1; BoNT F protease: 1; Anthrax LF prot: -7

How did CCOC(=O)c1ccc(NC(=O)C2(c3ccc(OC)cc3)CCOCC2)cc1 do in these assays?
BoNT-A LC inh2: 0; Autofluor counter: 3374; MazEF act: 60*; BoNT F protease: 1; Anthrax LF prot: -3
